Assay results from PubChem BioAssay (NCI).
Compounds without any hit were thinned out: in the full panel of roughly 79,000, 15% have a hit. Rule as the data show it: active = growth inhibition above about 70%; inactive = the rest. Where a SMILES comes first, the peptide text is derived from it. The star is where a group is joined. Boc = CC(C)(C)OC(=O)*

What was measured:
[1] = NCI Yeast Anticancer Drug Screen. Data for the rad50 strain (AID 155);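 also: 0% = growth of vehicle-only cultures of the same strain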; details: S. cerevisiae rad50 strain growth inhibition; at 50.0 µM; stronger effect = higher value
Method in brief: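 A DNA repair-deficient yeast mutant serves as the test organism; compound-induced growth inhibition is calculated against vehicle-treated cells.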

[2] = NCI Yeast Anticancer Drug Screen. Data for the mec2-1 strain (AID 157); details: S. cerevisiae mec2-1 strain, at 50.0 µM, stronger effect = higher value
Method in brief: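 mec2-1 yeast strain, carrying an alteration in DNA damage repair or cell cycle control, was exposed to compounds; growth inhibition was measured relative to vehicle-treated controls.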

[3] = NCI Yeast Anticancer Drug Screen. Data for the sgs1 mgt1 strain (AID 161);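 also: 0% = growth of cultures given vehicle only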; details: S. cerevisiae sgs1 mgt1 strain, at 50.0 µM, stronger effect = higher value
Method in brief: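 Compounds are added to genetically altered yeast, and growth is compared with cultures given vehicle alone to give percent inhibition.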

[4] = NCI Yeast Anticancer Drug Screen. Data for the cln2 rad14 strain (AID 165);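 also: 0% = growth equal to vehicle treated cultures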; details: S. cerevisiae cln2 rad14 strain, at 50.0 µM, stronger effect = higher value
Method in brief: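 Yeast carrying cln2 and rad14 alterations (cell cycle control and DNA damage repair) were exposed to compounds. Growth inhibition was measured against vehicle-treated controls.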

[5] = NCI Yeast Anticancer Drug Screen. Data for the bub3 strain (AID 167); details: S. cerevisiae bub3 mutant strain, at 50.0 µM, stronger effect = higher value
Method in brief: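 Inhibition values come from growth of compound-treated mutant yeast normalised to vehicle-treated controls.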

[6] = NCI Yeast Anticancer Drug Screen. Data for the mlh1 rad18 strain (AID 175); details: S. cerevisiae mlh1 rad18 strain growth inhibition; at 50.0 µM; stronger effect = higher value
Method in brief: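 Growth inhibition of the yeast strain was measured after compound exposure and expressed relative to vehicle-treated controls. The strain carries defined defects in DNA damage repair.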

Measured: growth inhibition

CCOC(=O)C(=CNc1ccc2c(c1)OCO2)C(=O)OCC
inactive: [1] 4.95% | [2] -11.2% | [3] 28.2% | [4] 4.65% | [5] 49.4% | [6] 14.8%

CCOC(=O)C(C)C(=O)OCC
inactive: [1] 51.2% | [2] -17.9% | [3] 2.55% | [4] -3.6% | [5] 2.3% | [6] 34.5%

COC12COC(=O)C1C(c1ccc3c(c1)OCO3)c1cc3c(cc1O2)OCO3 (stereo not given)
inactive: [1] 21.8% | [2] -0.6% | [3] 11.5% | [4] 8.95% | [5] 17.4% | [6] -4.7%

CCOC(=O)c1ccc(NCCCc2c(C)nc(N)[nH]c2=O)cc1
inactive: [1] 5.25% | [2] 9.5% | [3] -9.15% | [4] -10.3% | [5] 34.6% | [6] -2.85%

CC(=O)c1ccc2ccc3ccccc3c2c1O
inactive: [1] -3.85% | [2] -8.75% | [3] -14.3% | [4] -30.6% | [5] -8.4% | [6] 5.25%

C1CCC(C2CCC(C3CCCCC3)CC2)CC1 (stereo not given)
inactive: [1] -14.1% | [2] -8.75% | [3] -9.55% | [4] -45.6% | [5] 6.35% | [6] 6.15%

O=[N+]([O-])c1cc2c(cc1Cl)C1C(C3C2C2(Cl)C(Cl)=C(Cl)C3(Cl)C2(Cl)Cl)C2(Cl)C(Cl)=C(Cl)C1(Cl)C2(Cl)Cl (stereo not given)
inactive: [1] 24.4% | [2] 9.6% | [3] 30.2% | [4] 24.2% | [5] 20.6% | [6] 18%

CC1c2ccccc2-c2ccccc21
inactive: [1] 10.2% | [2] -4.9% | [3] 7.25% | [4] -3.15% | [5] -1% | [6] 20.4%

C=C(c1ccccc1)N1N=NC2CCOC21 (stereo not given)
inactive: [1] -4.25% | [2] -10% | [3] 4.2% | [4] -20.6% | [5] -16.8% | [6] -8.65%

COC(=O)CNC(=O)C(CC(C)C)NC(=O)C(CC(C)C)NC(=O)OC(C)(C)C (stereo not drawn) (Boc-Leu-Leu-Gly-OMe; configuration not given here)
inactive: [1] 42.2% | [2] 1.65% | [3] 32.1% | [4] 10.5% | [5] -0.6% | [6] 15.8%

CC(C)Oc1c(NCCO)c2cc(Cl)ccc2oc1=O
inactive: [1] -3.5% | [2] 10.9% | [3] 20.5% | [4] -66.2% | [5] -1.1% | [6] -12.1%

Cn1c(=O)c2[nH]c(C3CC(=O)CC(c4nc5c([nH]4)c(=O)n(C)c(=O)n5C)N3)nc2n(C)c1=O (stereo not given)
inactive: [1] -1.75% | [2] 5.1% | [3] -14.4% | [4] 1.8% | [5] -27.4% | [6] 7.15%

CC(=O)OCC1OC(Nc2[nH]c(=O)n(C)c(=O)c2-c2csc(N)n2)C(OC(C)=O)C(OC(C)=O)C1OC(C)=O (stereo not given)
inactive: [1] -12.8% | [2] -25.6% | [3] -32.9% | [4] 27.4% | [5] -8.9% | [6] -8.6%

c1ccc2c(N=C(Nc3cccc4ccccc34)c3cccc4ccccc34)cccc2c1
inactive: [1] 20.4% | [2] 19.6% | [3] 35.8% | [4] 28.9% | [5] 17.3% | [6] 13.6%

CCC(c1ccc(O)cc1)c1cc2c(cc1OCCO)OCO2 (stereo not given)
inactive: [1] -15.7% | [2] -9.25% | [3] -5.7% | [4] -11.2% | [5] -7.9% | [6] -5.3%

O=C(Cc1ccccc1)NN1C(=O)/C(=C\c2cccc(O)c2)SC1=Nc1ccccc1
inactive: [1] -11% | [2] -18.9% | [3] -6% | [4] 5.9% | [5] -45.3% | [6] -16.9%

COc1ccc(C2C3=CONC3CC3CCCCC32)cc1 (stereo not given)
inactive: [1] 4.5% | [2] -34.5% | [3] -0.4% | [4] 8.25% | [5] 6.25% | [6] 6.5%

COC(=O)CCc1ccc(CCC(=O)OC)cc1
inactive: [1] -14.8% | [2] -37.1% | [3] -1.5% | [4] 4.2% | [5] -11.2% | [6] 9.7%

Cc1c2ccccc2c(C)n2c1nc1cc3ccccc3cc12
inactive: [1] 9.8% | [2] 11.9% | [3] 11.8% | [4] 8.55% | [5] 4.65% | [6] 28.6%

CCOC(=O)Cn1ccc[n+]1CC(=O)c1ccccc1
inactive: [1] -14.9% | [2] 7.9% | [3] 17.4% | [4] -16.2% | [5] -15.4% | [6] -3.1%

O=C1CCCCC1COCC1CCCCC1=O (stereo not given)
inactive: [1] -4.8% | [2] 2.65% | [3] -2.15% | [4] -17.6% | [5] 5.25% | [6] -21.4%

c1ccc2c(c1)nnn2CN1CCOCC1
inactive: [1] -6.3% | [2] 17.1% | [3] -26.6% | [4] -22.9% | [5] 3.15% | [6] 5.7%

Nc1nc2c(nnn2-c2ccc(Cl)cc2)c(=O)[nH]1
inactive: [1] -4.3% | [2] -4.15% | [3] -5.85% | [4] -25.1% | [5] -0.5% | [6] -6.25%

Cc1ccc2nc(N)nc(N)c2c1
inactive: [1] -12.9% | [2] 7.15% | [3] -8.4% | [4] 3.25% | [5] -10.6% | [6] -3.8%

CC(=O)N(C(C)=O)C(CS)C(=O)O (stereo not given)
inactive: [1] 4.1% | [2] -11.8% | [3] 2.85% | [4] 14.8% | [5] 9.05% | [6] 2.6%

CCCCCCn1c(=O)c(N(C)C)c(C)n(C)c1=O
inactive: [1] -36.1% | [2] -3.5% | [3] -9.05% | [4] 46% | [5] 17.7% | [6] -23.4%

O=C(O)c1ccc2c(c1C(=O)O)C(=O)OC2(c1ccc(O)cc1)c1ccc(O)cc1
inactive: [1] -14.8% | [2] 11.7% | [3] -21.6% | [4] -21.8% | [5] -10.9% | [6] 4.85%

Cc1ccc(N=Nc2c(C)nc(N)nc2C)cc1
inactive: [1] 7.5% | [2] 13.9% | [3] -12.7% | [4] -2.85% | [5] 12.1% | [6] -6.55%

[O-][n+]1ccc(Cl)cc1
inactive: [1] -4.15% | [2] -14.8% | [3] -19% | [4] -15.2% | [5] -10.1% | [6] -9.35%

Cc1cccc(C(=O)NCCN(C)C)c1[N+](=O)[O-]
inactive: [1] 5.55% | [2] -20.9% | [3] 1.2% | [4] 14.9% | [5] -16.4% | [6] 3.35%

CC(C)COCC1COC2(OCC(C)(C)C2OC(=O)Nc2ccccc2)O1 (stereo not given)
inactive: [1] 5.55% | [2] -0.6% | [3] -12.4% | [4] -5.6% | [5] 5.95% | [6] 17.6%

CNC(=S)n1ncnc1N
inactive: [1] 11% | [2] -5.95% | [3] -2.9% | [4] -17.8% | [5] -3.75% | [6] 8.25%

NC(Cc1c[nH]c2ccc(O)cc12)C(=O)O (stereo not given)
inactive: [1] -5.85% | [2] -8.35% | [3] -4.9% | [4] 4.9% | [5] -0.7% | [6] -9.3%

CN1C(=O)N/C(=C\c2ccc(S(=O)(=O)NN)cc2)C1=O
inactive: [1] 4.05% | [2] 9.6% | [3] 24.7% | [4] 11.7% | [5] -18.8% | [6] 39.2%

CC(=O)OCC1OC(n2c(C)c(N=Nc3ccc(C)cc3)c(C)c(C#N)c2=S)C(OC(C)=O)C(OC(C)=O)C1OC(C)=O (stereo not given)
inactive: [1] -8.05% | [2] -14.4% | [3] 11.9% | [4] 2.65% | [5] -10.8% | [6] -2.75%

Clc1ccc(-c2nnc3n2NC(c2ccccc2)S3)c(Cl)c1 (stereo not given)
inactive: [1] 2.7% | [2] -26% | [3] -13.8% | [4] 10.8% | [5] -18.9% | [6] -27.6%

O=c1ccsc(=S)[nH]1
inactive: [1] -1% | [2] -2.1% | [3] -8.35% | [4] 0.25% | [5] 9.05% | [6] -3.9%

COC(=O)N1CCC(Sc2ccccc2)C2(CCSc3ccccc3)CCC=C12 (stereo not given)
inactive: [1] -2.2% | [2] -2.95% | [3] 5% | [4] -28.1% | [5] -27.6% | [6] -12.6%

Cc1cccc(C)c1N=O
inactive: [1] -6.25% | [2] -15.2% | [3] -7.45% | [4] 22.8% | [5] 1.15% | [6] -16.1%

CCCCOC(=O)/C(=C\c1ccc(OC(C)=O)c(OC)c1)NC(=O)c1ccccc1
inactive: [1] 4.7% | [2] 7.6% | [3] -1.5% | [4] -10.3% | [5] 14.9% | [6] -6.35%
